# Compound activity (PubChem BioAssay)
# Hits are enriched below; roughly 3.7% of the tested compounds scored in any of these assays.
# Nrf2 ARE act: qHTS of Nrf2 Activators. AREc32 ARE-luciferase reporter (MCF7-derived line), luminescence, 24 h. Potency, µM (series often up to 46.1 µM), for the others: top-dose activation, most hits filed as activators. 410,000 compounds, 0.31% hits. AID 624171, 2012; also: potency is read from the fitted curve at half-maximal effect; % of control where 0% means no effect; nearly all actives have a fitted effect of over 65% in size
#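 AREc32 cells carrying an ARE-driven firefly luciferase, 1000 cells/well in OPTI-MEM with 5% FBS, dosed after overnight attachment and incubated 24 hr at 37 deg C. Steady-Glo luminescence read after 30 min at RT.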
# miR-21 reporter: qHTS Assay for Modulators of miRNAs and/orActivators of miR-21; HeLa miR-21 FLuc reporter, luciferase, 48 h; 340,000 tested, under 10 active; Potency, µM (doses to about 38.3 µM), inactives show top-dose activity change, positive = activation, usual class: activators;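 also: % of control where 0% means no effect; miR-21 action dims this reporter so a rising signal means less miR-21 action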
#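 HeLa cells endogenously expressing miR-21, stably carrying CMV-driven firefly luciferase with a downstream miR-21 binding site, 2000 cells/well. Titrations up to approximately 40 uM, 48 hours; luciferase luminescence read.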
# Nrf2 block: Nrf2 qHTS screen for inhibitors | A549 ARE-Fluc reporter, luciferase luminescence, 18-24 h | Potency, µM (highest dose often 46 µM), without a hit: at the top dose activity change, negative = inhibition, hits mostly inhibitors | 360,000 compounds, 2.1% hits | AID 504444, 2011; also: potency is read from the fitted curve at half-maximal effect; % is scaled to controls: 0 for no effect and ±100 for the full control effect; nearly all actives have a fitted effect of over 60% in size
#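 A549 ARE_Fluc cells, 5000/well, 5% FBS OPTI-MEM; compounds in dose-response, 18-24 h at 37 °C/5% CO2; CellTiter-Fluor viability read (Ex 405/Em 525), then BugLite luciferase luminescence = Nrf2 activity.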
# IL-2 act: qHTS of IL-2 Activators; IL-2 activation reporter assay, cell-based qHTS; stimulated with anti-CD3/CD4/CD28 beads; in transgenic mouse T cells; activation, % (series mostly up to about 46 µM); 360,000 compounds, 0.065% hits; in the data active = activation above about 50%; inconclusive = mostly about 30% to 49%; also: 0% is about no effect
#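 Unstimulated transgenic mouse T cells, 750 per well, received compound and, after 60 minutes, anti-CD3/anti-CD4 bead plus anti-CD28 stimulation. EGFP and DsRed were quantified after 18 hours.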
# A549 tox: Nrf2 qHTS screen for inhibitors: counterscreen for cytotoxicity | A549 ARE-Fluc cells, CellTiter-Fluor viability, 18-24 h | Potency, µM (doses to about 46 µM), inactives show at the highest dose activity change, negative = cytotoxicity, hits mostly inhibitors | 390,000 compounds, 0.16% hits; also: potency is read from the fitted curve at half-maximal effect; % is scaled to controls: 0 for no effect and ±100 for the full control effect
#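 A549 ARE-Fluc cells in 5% FBS OPTI-MEM, 5000 cells/well, rested 2 h then exposed to compounds in concentration-response for 18-24 h at 37 °C. Viability by CellTiter-Fluor fluorescence (Ex 405/Em 525) after 30 min; luciferase luminescence (BugLite, 15 min, RT) read afterwards.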
# ClpP mod: qHTS Assay for Activators of ClpP; purified B. subtilis ClpP, FRET peptide cleavage, 20 min; 340,000 compounds, 1.9% hits; AID 651965, 2013; Potency, µM (series often up to 57.5 µM), for inactives: top-dose activity change, negative = active; active = well fitted falling curve with a large enough effect; inconclusive = small, poorly fitted or top-dose-only effect; inactive = no such curve, though single readings can be large or run the other way; also: potency is read from the fitted curve at half-maximal effect; the source files actives as falling curves though it sought activators and does not explain the sign; nearly all actives have a fitted effect of over 65% in size
# Target sequence (P80244 whole entry, looked up): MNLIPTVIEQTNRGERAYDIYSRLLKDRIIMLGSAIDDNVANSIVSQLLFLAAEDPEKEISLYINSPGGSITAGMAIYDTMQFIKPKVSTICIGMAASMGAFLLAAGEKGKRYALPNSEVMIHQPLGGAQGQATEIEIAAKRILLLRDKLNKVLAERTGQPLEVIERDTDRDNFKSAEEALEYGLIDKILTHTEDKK
#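 Buffer: 100 mM Tris/HCl pH8, 100 mM KCl, 0.05% low protease BSA, 2.5% glycerol, 0.01% Tween-20. ClpP 10 microg/mL final; 20 min RT; delta FRET normalized to ADEP and DMSO controls.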
# An asterisk follows results filed as active; ? = inconclusive; . = not tested or not shown; [ ] = dose if it differs, or a comment. Unless noted, calls follow the shape of the dose curve; as a rule, active = well fitted curve in the direction sought with a large enough effect; inconclusive = small, poorly fitted or top-dose-only effect, or another doubt; inactive = no such curve, though single readings can be large; an effect the other way counts as inactive or inconclusive.
SMILES,Nrf2 ARE act,miR-21 reporter,Nrf2 block,IL-2 act,A549 tox,ClpP mod
O=C(CCn1c(=O)c2sccc2n(Cc2cc(=O)n3ccccc3n2)c1=O)NCc1ccco1,0%,-1%,16%,2,-1%,28µM*
Cn1cc(C=O)c2cc(F)ccc21,0%,1%,12%,2,0%,1%
Cc1cccc(NC(=O)CN2CCc3cc4c(cc3C2)OCCCO4)c1,-1%,-5%,?,-4,0%,0%
COCCN(CCOC)c1ncnc2c1cnn2-c1ccc(Cl)cc1,3%,-74%,15%,-2,-2%,-3%
COc1ccc(-c2cnc(SCC(=O)Nc3nc(C(C)(C)C)cs3)n2Cc2ccco2)cc1,8%,12%,21µM*,0,-15%,-5%
COc1ccc2[nH]cc(CCNC(=O)c3cnn(-c4ccccc4Cl)c3C3CCN(C(=O)OC(C)(C)C)CC3)c2c1,4%,23%,?,.,?,-6%
COc1ccc(-n2c(SCC(=O)Nc3ccccc3OC)nc(O)cc2=O)cc1,0%,0%,3%,5,6%,35µM*
O=C(Nc1ccc(-c2csc(Nc3ccc(Cl)cc3)n2)cc1)c1cccc(C(F)(F)F)c1,11%,?,-28%,-1,-8%,-27%
CN(CC(=O)Nc1ccc(Cl)cc1)C(=O)c1cccc(S(=O)(=O)N2CCN(Cc3ccccc3)CC2)c1,1%,.,13µM*,-6,?,1%
C/C(=N\NC(=O)c1csc(C)c1C)c1ccco1,0%,-46%,?,2,-5%,-1%
O=[N+]([O-])c1cc(C(F)(F)F)ccc1N1CCN(S(=O)(=O)c2ccc3c(c2)CCCC3)CC1,0%,-8%,15µM*,-2,-19%,4%
CCSc1nnc(NC(=O)C(CC)(C(F)(F)F)C(F)(F)F)s1,3%,?,15µM*,4,?,1%
O=S(=O)(c1ccc(SCCOc2ccc(Cl)cc2)nc1)N1CCCC1,0%,.,18µM*,0,-7%,0%
O=C(CSc1ccc(-c2cccs2)nn1)Nc1ccccc1C(F)(F)F,0%,-15%,-12%,.,17%,-2%
COC(=O)CN1C(=O)C(O)(c2c(C)[nH]c3ccccc23)c2ccccc21 (stereo unspecified),3%,-2%,.,.,3%,-2%
Cc1ccc(OCCn2c(C3CC(=O)N(Cc4ccc(F)cc4)C3)nc3ccccc32)c(C)c1 (stereo unspecified),-4%,?,23µM*,.,-1%,-3%
CCOC(=O)c1c(C)[nH]c(C(=O)C(C)Cl)c1C (stereo unspecified),18µM*,1%,-11%,3,-2%,.
Cc1ccccc1OCCn1cc(C(=O)O)c2ccccc21,0%,-23%,-2%,0,-3%,.
Cc1ccccc1NC(=O)N(O)C1(C#N)CCCCC1,2%,.,6%,-4,-1%,32µM*
COc1ccc(-c2sc3ccc(N4CCOCC4)cc3c2C#CC2(O)CCCCC2)cc1,6%,.,-26%,0,-6%,25µM*
Cc1cc(C)nc(Nc2n[nH]c(-c3ccc(N)cc3)n2)n1,-1%,-28%,?,-1,-1%,1%
Clc1ccc(/C=N/Nc2ncnc3ccccc23)cc1Cl,6%,-31%,?,0,-14%,28µM*
Cc1cc(N/N=C/c2c(O)ccc3ccccc23)nc(-c2ccccc2O)n1,7.1µM*,-8%,?,0,?,-5%
COC(=O)NCc1c(C)nn(-c2ccccc2)c1-n1cccc1,1%,7%,3%,.,10%,-1%
Cc1ccc(S(=O)(=O)N(C)c2ccc(C(=O)Nc3ccccc3C(=O)N3CCOCC3)cc2)cc1,2%,3%,2%,-1,5%,18µM*
SMILES,Nrf2 ARE act,miR-21 reporter,Nrf2 block,IL-2 act,A549 tox,ClpP mod
CC1(C)CC(=O)C([N+](=O)[O-])=C(NCCCC(=O)O)C1,0%,0%,9%,-3,-1%,14µM*
Cc1cc(C)c(NS(=O)(=O)c2cccc3cccnc23)c(C)c1,0%,0%,0%,0,0%,.
CCOC(=O)Cc1ccc(NC(=O)N2CC(CC)Oc3ccccc32)cc1 (stereo unspecified),1%,-3%,24%,.,0%,1%
CCn1cc(C=C2C(=O)c3ccccc3C2=O)c2ccccc21,?,-6%,23%,108*,-1%,.
CN(C)c1ccc(/C=C/c2ccnc3cc(Cl)ccc23)cc1,.,.,.,.,.,1%
Cc1ccc(NC(=O)C2CCN(S(=O)(=O)c3cc([N+](=O)[O-])ccc3Cl)CC2)nc1,?,.,21µM*,0,-17%,-3%
Clc1ccccc1-c1nc(-c2ccncc2)no1,11µM*,-57%,?,2,-7%,.
CC(C)CN(CCCNC(=O)c1cc(=O)[nH]c2ccc(S(=O)(=O)N3CCCCCC3)cc12)CC(C)C,0%,-2%,.,.,10%,-1%
CCOC(=O)c1sc(C)c2c(=O)n(CC(=O)c3ccc(Br)cc3)nnc12,0%,-3%,-5%,-2,-1%,1%
CC(=O)c1c(C)[nH]c(C(=O)OCC(=O)Nc2ccc([N+](=O)[O-])cc2Cl)c1C,2%,-2%,-1%,-3,-4%,-1%
CC(=O)Nc1ccc(S(=O)(=O)N(C)c2ccccc2)cc1,0%,-2%,.,-3,-5%,0%
COC(=O)c1ccsc1NC(=O)CSc1nnnn1-c1ccccc1SC,4%,-6%,21µM*,-2,-20%,-2%
Fc1ccc2nncc(SCc3ccccc3Cl)c2c1,5.6µM*,.,5%,0,13%,.
O=C(CNC(=O)c1ccc2n[nH]nc2c1)OC(C(=O)Nc1cc(C(F)(F)F)ccc1Cl)c1ccccc1 (stereo unspecified),.,.,-20%,.,3%,.
COc1cc(F)c(S(=O)(=O)N2CCN(S(=O)(=O)c3ccco3)CC2)c(F)c1,.,.,9%,.,-4%,.
Cc1cn2c(=O)c(S(=O)(=O)NCCc3ccccc3)c(C)nc2s1,-1%,-1%,7%,.,8%,28µM*
COc1ccccc1C1C=C(c2ccccc2)Nc2nnnn21 (stereo unspecified),11%,0%,?,0,-19%,-3%
CC(C)C(=O)NC(Nc1cccc2cccnc12)C(Cl)(Cl)Cl (stereo unspecified),4%,8%,-26%,-2,3%,0%
CCCN1C(C(=O)c2ccccc2)=C(OC(=O)COc2ccccc2)c2ccccc2S1(=O)=O,-2%,?,23µM*,.,?,-2%
